Active and inactive are the calls of the source.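 How the source made its calls: active means fold change of 2 or more in glucocerebrosidase protein level on Western blot; inactive means the rest.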
What follows are molecules tested against Lysosomal acid glucosylceramidase (Homo sapiens) (UniProt P04062) (assay: Extended Characterization of Activators of N370S glucocerebrosidase as a Potential Chaperone Treatment of Gaucher Disease: Western Blot). Conditions: Patient cells, GCase protein level, active compounds read high.
From the text: Glucocerebrosidase (GCase) catalyzes the hydrolysis of beta-glucocerebroside to glucose and ceramide in lysosomes. Mutations in the glucocerebrosidase gene result in Gaucher disease, an autosomal recessive lysosomal storage disorder. Many of the mutations encountered in patients with Gaucher disease are missense alterations that may cause misfolding, decreased stability and/or mistrafficking of this lysosomal protein. […] These inhibitors include iminosugar analogs and other inhibitors that were discovered as part of previous work. However, the enhancement of enzyme activity by the chaperone action of an enzyme inhibitor must be balanced against the direct inhibition of the enzyme. […] In this extended characterization of our probe, we have further characterized the activity of our probe in relevant models. In this Western Blot assay, we examined the effects of compounds to increase GCase activity. NIH Chemical Genomics Center [NCGC] NIH Molecular Libraries Probe Production Centers Network [MLPCN] MLPCN Grant: MH086442 Assay Submitter (PI): Ellen Sidransky, NHGRI
The cells were plated and exposed to the compounds. Cells were harvested and the cell extracts were subjected to SDS-PAGE and Western blotting procedures to evaluate the extent of upregulation of GCase activity.

Lysosomal acid glucosylceramidase (Homo sapiens), sequence (P04062 40-536 N409S): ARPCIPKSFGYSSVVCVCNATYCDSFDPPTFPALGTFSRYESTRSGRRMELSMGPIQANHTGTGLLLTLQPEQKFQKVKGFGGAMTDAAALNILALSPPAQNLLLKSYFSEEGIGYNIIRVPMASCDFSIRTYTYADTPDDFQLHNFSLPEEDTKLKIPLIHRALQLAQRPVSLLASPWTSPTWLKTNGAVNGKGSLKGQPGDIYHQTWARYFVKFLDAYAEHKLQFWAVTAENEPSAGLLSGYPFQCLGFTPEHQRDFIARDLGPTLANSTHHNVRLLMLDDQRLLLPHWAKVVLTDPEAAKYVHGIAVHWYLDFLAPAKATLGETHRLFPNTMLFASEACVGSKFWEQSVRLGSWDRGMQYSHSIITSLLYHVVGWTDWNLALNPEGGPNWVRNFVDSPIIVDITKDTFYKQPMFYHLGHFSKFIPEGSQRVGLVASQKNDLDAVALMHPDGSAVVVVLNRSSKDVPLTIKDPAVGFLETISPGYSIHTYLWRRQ

Row | Structure (SMILES) | fold change
1 | C#Cc1ccc(NC(=O)c2cnn3c(C)cc(C)nc23)cc1 | 2 (active)

Reference: PubChem BioAssay AID652096 (National Center for Advancing Translational Sciences (NCATS), 2013)
